Measured values taken from PubChem BioAssay (NCI).
About 83,000 compounds went through this panel and 20% of them were active in at least one assay; those are over-represented in the sample as a whole.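 Values shown are percent growth following 48 h exposure of cells in 96-well plates to a single concentration of compound; below 10 was considered active.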 Calls of active or inactive are those of the source.

Legend:
Assay in all cases: NCI-60 one-dose screen, 48 h (100 = growth as untreated, 0 = no growth, -100 = all killed)
Details in all cases: 10 µM unless noted
DU-145 prostate = test system: DU-145 prostate
K-562 leukemia = test system: K-562 leukemia
MALME-3M melanoma = test system: MALME-3M melanoma
MDA-MB-231 breast = test system: MDA-MB-231 breast
RXF 393 renal = test system: RXF 393 renal
SF-268 CNS = test system: SF-268 CNS
SF-295 CNS = test system: SF-295 CNS
SF-539 CNS = test system: SF-539 CNS
UACC-257 melanoma = test system: UACC-257 melanoma
M14 melanoma = test system: M14 melanoma
HCT-15 colon = test system: HCT-15 colon
HT29 colon = test system: HT29 colon
SNB-75 CNS = test system: SNB-75 CNS
SNB-19 CNS = test system: SNB-19 CNS
U251 CNS = test system: U251 CNS
PC-3 prostate = test system: PC-3 prostate
UACC-62 melanoma = test system: UACC-62 melanoma
LOX IMVI melanoma = test system: LOX IMVI melanoma
SK-MEL-28 melanoma = test system: SK-MEL-28 melanoma
SK-MEL-5 melanoma = test system: SK-MEL-5 melanoma

Measured: growth

Cc1nc2ccccc2n1CC1NC(=O)NC1=O (stereo unspecified)
inactive: DU-145 prostate 110% | K-562 leukemia 99.9% | MALME-3M melanoma 102% | MDA-MB-231 breast 102% | RXF 393 renal 103% | SF-268 CNS 96.1% | SF-295 CNS 107% | SF-539 CNS 99.4% | UACC-257 melanoma 99.1% | M14 melanoma 105% | HCT-15 colon 104% | HT29 colon 105% | SNB-75 CNS 78.7% | SNB-19 CNS 98.4% | U251 CNS 103% | PC-3 prostate 96.2% | UACC-62 melanoma 98.4% | LOX IMVI melanoma 95.6% | SK-MEL-28 melanoma 99.4%

c1c[nH]c(CNC2CCCCC2)c1
inactive: DU-145 prostate 106% | K-562 leukemia 103% | MALME-3M melanoma 106% | MDA-MB-231 breast 129% | RXF 393 renal 119% | SF-268 CNS 101% | SF-295 CNS 105% | SF-539 CNS 114% | UACC-257 melanoma 119% | M14 melanoma 104% | HCT-15 colon 104% | HT29 colon 105% | SNB-75 CNS 108% | SNB-19 CNS 119% | U251 CNS 102% | PC-3 prostate 81.6% | UACC-62 melanoma 110% | LOX IMVI melanoma 89.7% | SK-MEL-28 melanoma 120%

C=CCNc1nc(NN2C(=O)c3cccc4cccc(c34)C2=O)nc(-n2cnc3ccccc32)n1
inactive: DU-145 prostate 97.9% | MALME-3M melanoma 93.5% | MDA-MB-231 breast 68.3% | RXF 393 renal 50.3% | SF-268 CNS 65% | SF-295 CNS 76.5% | SF-539 CNS 50.4% | UACC-257 melanoma 102% | M14 melanoma 97.9% | HCT-15 colon 66.7% | HT29 colon 88.9% | SNB-75 CNS 39.2% | SNB-19 CNS 83.7% | U251 CNS 63.3% | PC-3 prostate 67.1% | UACC-62 melanoma 77.2% | LOX IMVI melanoma 77.8% | SK-MEL-28 melanoma 103%
active: K-562 leukemia 9.94%

N[C@@H](CCCCNCC(=O)O)C(=O)O
inactive: DU-145 prostate 103% | K-562 leukemia 100% | MALME-3M melanoma 97.6% | MDA-MB-231 breast 89.1% | RXF 393 renal 108% | SF-268 CNS 102% | SF-295 CNS 100% | SF-539 CNS 92.7% | UACC-257 melanoma 101% | M14 melanoma 104% | HCT-15 colon 98.8% | HT29 colon 116% | SNB-75 CNS 84.1% | SNB-19 CNS 99.2% | U251 CNS 99.9% | PC-3 prostate 121% | UACC-62 melanoma 94.4% | LOX IMVI melanoma 100% | SK-MEL-28 melanoma 104%

CC1(C)CC[C@]2(C(=O)N3CCOCC3)CC[C@]3(C)C(=CC[C@@H]4[C@@]5(C)CC[C@H](OC(=O)c6cccnc6)C(C)(C)[C@@H]5CC[C@]43C)[C@@H]2C1
inactive: DU-145 prostate 60.9% | K-562 leukemia 36% | MALME-3M melanoma 88.6% | MDA-MB-231 breast 70.4% | RXF 393 renal 84.3% | SF-268 CNS 71.1% | SF-295 CNS 51.2% | SF-539 CNS 71.5% | UACC-257 melanoma 65.5% | M14 melanoma 72.8% | HCT-15 colon 49.4% | HT29 colon 42.3% | SNB-75 CNS 67.7% | SNB-19 CNS 67.5% | U251 CNS 53.2% | PC-3 prostate 38.9% | UACC-62 melanoma 35.7% | LOX IMVI melanoma 28% | SK-MEL-28 melanoma 66.1%

Cc1cc(NCc2cc(Nc3ccnc4cc(Cl)ccc34)ccc2F)nc(N2CCN(c3ccccc3)CC2)n1
inactive: DU-145 prostate 72.5% | MALME-3M melanoma 84.4% | MDA-MB-231 breast 17.2% | RXF 393 renal 47.4% | SF-268 CNS 65.3% | SF-295 CNS 27.3% | SF-539 CNS 61.9% | UACC-257 melanoma 73.7% | M14 melanoma 43.4% | HCT-15 colon 15.6% | HT29 colon 13.6% | SNB-75 CNS 57.7% | SNB-19 CNS 76.5% | U251 CNS 10.5% | PC-3 prostate 42.7% | SK-MEL-5 melanoma 53.3% | UACC-62 melanoma 70.6% | SK-MEL-28 melanoma 69.7%
active: K-562 leukemia -0.109% | LOX IMVI melanoma -84.6%

CC1CC(C(C)(C)C)C(=O)C(C(C)(C)C)C1 (stereo unspecified)
inactive: DU-145 prostate 112% | K-562 leukemia 102% | MALME-3M melanoma 105% | MDA-MB-231 breast 109% | RXF 393 renal 112% | SF-268 CNS 103% | SF-295 CNS 105% | SF-539 CNS 101% | UACC-257 melanoma 102% | M14 melanoma 118% | HCT-15 colon 97.8% | HT29 colon 93.4% | SNB-75 CNS 105% | SNB-19 CNS 106% | U251 CNS 105% | PC-3 prostate 108% | UACC-62 melanoma 100% | LOX IMVI melanoma 106% | SK-MEL-28 melanoma 116%

Fc1cnc(NC2CC2)nc1-c1cnc2ccc(N3CCOCC3)cn12
inactive: K-562 leukemia 10.9% | SNB-19 CNS 11.5%
active: DU-145 prostate 7.39% | MALME-3M melanoma -33.7% | MDA-MB-231 breast 2.98% | RXF 393 renal -47.1% | SF-268 CNS 0.958% | SF-295 CNS 3.46% | SF-539 CNS -35% | UACC-257 melanoma -7.35% | M14 melanoma -26% | HCT-15 colon 1.15% | HT29 colon 0.985% | SNB-75 CNS -42.9% | U251 CNS 8.28% | PC-3 prostate 5.58% | UACC-62 melanoma -80.6% | LOX IMVI melanoma 4.17% | SK-MEL-28 melanoma -4.09%

O=C(CCc1nnc(CN(c2ccccc2)c2ccccc2)o1)c1nc2ccccc2[nH]1
inactive: DU-145 prostate 104% | K-562 leukemia 76.3% | MALME-3M melanoma 94.3% | MDA-MB-231 breast 75.3% | RXF 393 renal 113% | SF-268 CNS 93.6% | SF-295 CNS 95.6% | SF-539 CNS 97.5% | UACC-257 melanoma 103% | M14 melanoma 102% | HCT-15 colon 97.4% | HT29 colon 93.4% | SNB-75 CNS 86.9% | SNB-19 CNS 92.7% | U251 CNS 94.9% | PC-3 prostate 76.3% | UACC-62 melanoma 69.4% | LOX IMVI melanoma 80.3% | SK-MEL-28 melanoma 112%

O=C(NCCCNc1cc(-c2cn(-c3ccccc3)nc2-c2cccc(O)c2)ccn1)c1ccccc1
active: K-562 leukemia -4.2% | MALME-3M melanoma -5.89% | MDA-MB-231 breast -6.57% | UACC-257 melanoma -49.2% | M14 melanoma 3.42% | HCT-15 colon 1.17% | HT29 colon -2.39% | SK-MEL-28 melanoma 4.17%
inactive: DU-145 prostate 49.7% | RXF 393 renal 24% | SF-268 CNS 44.1% | SF-295 CNS 12% | SF-539 CNS 27.3% | SNB-75 CNS 23.1% | SNB-19 CNS 65.7% | U251 CNS 27.9% | PC-3 prostate 27.2% | UACC-62 melanoma 23.6% | LOX IMVI melanoma 17.3%

Clc1cc(Cl)cc(Nc2ccc3cc(OCCCN4CCOCC4)ccc3n2)c1
active: K-562 leukemia -27.3% | MDA-MB-231 breast -5.22% | RXF 393 renal 5.08% | SF-295 CNS -59.7% | SF-539 CNS 9.86% | HCT-15 colon 7.18% | HT29 colon -39.5% | U251 CNS 2.35% | LOX IMVI melanoma -77.6%
inactive: DU-145 prostate 40.6% | MALME-3M melanoma 66.5% | SF-268 CNS 46.9% | UACC-257 melanoma 49% | M14 melanoma 12.6% | SNB-75 CNS 11% | SNB-19 CNS 38.5% | PC-3 prostate 21.8% | UACC-62 melanoma 12.9% | SK-MEL-28 melanoma 27.8%

CCN(CCNc1ccc(C)c2sc3ccccc3c(=O)c12)CC(C)(C)O
inactive: DU-145 prostate 95.7% | MALME-3M melanoma 89.1% | MDA-MB-231 breast 78% | RXF 393 renal 74.7% | SF-268 CNS 83.3% | SF-539 CNS 78.9% | UACC-257 melanoma 95.9% | M14 melanoma 73.2% | HCT-15 colon 28.8% | HT29 colon 39.2% | SNB-75 CNS 73.7% | SNB-19 CNS 78% | U251 CNS 49.7% | PC-3 prostate 71.4% | UACC-62 melanoma 53.6% | LOX IMVI melanoma 54.4% | SK-MEL-28 melanoma 79.6%
active: K-562 leukemia -34.5% | SF-295 CNS -17.6%

COc1ccc(-c2cc(-c3cc(OC)c(OC)c(OC)c3)c(C#N)c(N3CCOCC3)n2)cc1O
active: K-562 leukemia 2.4%
inactive: DU-145 prostate 59% | MALME-3M melanoma 126% | MDA-MB-231 breast 49.8% | RXF 393 renal 41.3% | SF-268 CNS 49.6% | SF-295 CNS 41.6% | SF-539 CNS 37.9% | UACC-257 melanoma 90.3% | M14 melanoma 67.5% | HCT-15 colon 23.5% | HT29 colon 108% | SNB-75 CNS 30.1% | SNB-19 CNS 52.3% | U251 CNS 51.1% | PC-3 prostate 38.9% | UACC-62 melanoma 89.9% | LOX IMVI melanoma 13.7% | SK-MEL-28 melanoma 60%

O=[N+]([O-])c1ccc(-c2cc(-c3ccc(Nc4nc(Nc5ccc(Cl)cc5)nc(Nc5ccc(Cl)cc5)n4)cc3)no2)cc1
inactive: DU-145 prostate 87.7% | K-562 leukemia 65.6% | MALME-3M melanoma 96.3% | MDA-MB-231 breast 73.5% | RXF 393 renal 71.7% | SF-268 CNS 96.1% | SF-295 CNS 563% | SF-539 CNS 95.4% | UACC-257 melanoma 105% | M14 melanoma 102% | HCT-15 colon 89.9% | HT29 colon 16.5% | SNB-75 CNS 16.9% | SNB-19 CNS 98.2% | U251 CNS 91.9% | PC-3 prostate 74.1% | UACC-62 melanoma 95.7% | LOX IMVI melanoma 84.4% | SK-MEL-28 melanoma 40.5%

Cc1ccc(C(=O)C2=C(O)C(=O)N(Cc3cccnc3)C2c2ccccc2F)o1 (stereo unspecified)
inactive: DU-145 prostate 105% | K-562 leukemia 76.7% | MALME-3M melanoma 101% | MDA-MB-231 breast 106% | RXF 393 renal 95.8% | SF-268 CNS 98.1% | SF-295 CNS 93.1% | SF-539 CNS 95.1% | UACC-257 melanoma 95.7% | M14 melanoma 101% | HCT-15 colon 93.8% | HT29 colon 108% | SNB-75 CNS 94.6% | SNB-19 CNS 105% | U251 CNS 91.6% | PC-3 prostate 96.7% | SK-MEL-5 melanoma 100% | UACC-62 melanoma 102% | LOX IMVI melanoma 80.8% | SK-MEL-28 melanoma 115%

Cc1cc(NCc2cc(Nc3ccnc4cc(Cl)ccc34)ccc2F)nc(N2CCCC2)n1
active: K-562 leukemia -46.2% | MALME-3M melanoma -65.6% | MDA-MB-231 breast -49.1% | RXF 393 renal -65.5% | SF-268 CNS -2.08% | SF-295 CNS -84.4% | SF-539 CNS -68.5% | UACC-257 melanoma -17.8% | HCT-15 colon -60.7% | HT29 colon -40.2% | SNB-75 CNS -87.3% | U251 CNS -64.7% | SK-MEL-5 melanoma -94.2% | UACC-62 melanoma -62.6% | LOX IMVI melanoma -92.8% | SK-MEL-28 melanoma -69.4%
inactive: DU-145 prostate 10.8% | SNB-19 CNS 28.9% | PC-3 prostate 17.5%
